Screens from PubChem.
TWEAK-Fn14 inh = TWEAK-Fn14 signaling inhibition; TWEAK-stimulated Fn14 reporter cells, luciferase luminescence, 8 h; inhibition, % at 10 µM; 360,000 tested, 2% active; AID 1159606; in the data active means inhibition above about 50%
TROY NFkB inh = blocks TROY-dependent signaling in reporter cells; inhibition, % at 10 µM; 360,000 tested, 0.98% active; Q293 LMP1-TROYcd NF-kB luciferase reporter, 4 h;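 active means compounds whose plate-normalised and pattern-corrected inhibition of the luciferase reporter signal at the single screening dose is 50% or more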
LGR2 antag = blocks bursicon-induced cAMP signaling via Drosophila LGR2. HEK293 LGR2, CRE-luciferase, bursicon-stimulated, 4 h. inhibition, % at 9.99 µM. 380,000 tested, 0.35% active. AID 720647;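 active means drop in luminescence signal, shown as inhibition above about 50% in the replicate tests, limit read from the data, passing the limit was not always enough; inconclusive means probably only some replicates passing the limit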;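 further: agonist challenge used bursicon conditioned medium at about half maximal strength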
EWS-Fli inh = inhibitors of EWS/Fli oncoprotein transcriptional activity; A673 NR0B1-luciferase reporter, viability-normalised; inhibition, % at 12.6 µM; 350,000 tested, 0.67% active; AID 651661;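 active means mean inhibition of at least 50% after viability correction, with every replicate also passing that limit; inconclusive means mean reaches 50% but only one of two replicates passes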;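 further: firefly luciferase signal divided by Alamar Blue viability fluorescence both relative to DMSO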
LMP1 NFkB inh = inhibitors of Epstein-Barr LMP1-induced NF-kappaB reporter. LMP1-induced NF-kappaB luciferase reporter cells, luminescence. inhibition, % at 12.5 µM. 350,000 tested, 0.69% active. AID 504558; in the data active means inhibition above about 41%; inconclusive means no clear call, values can overlap the other calls;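 further: 0% = neutral control wells and 100% = reference inhibitor control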
PAX8 reporter = PAX8 transcriptional activity inhibition. 360,000 tested, 1.2% active. RMG-I TPO-luciferase reporter, SteadyGlo, 24 h. inhibition, % at 12.6 µM;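 active means mean replicate inhibition at least 60% with every replicate also reaching 60%; inconclusive means only one of the two criteria is met; inactive means mean below 60% and not all replicates reaching 60%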;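 further: luciferase light reporting Pax8 driven TPO promoter activity; plate controls were median of neutral control wells for no effect and mitoxantrone controls for full effect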
The depositor's hits bear a star; ? = inconclusive; / = no result shown. The list is not random: actives were taken first. Their share in the collection is about 3.2%.

SMILES	TWEAK-Fn14 inh	TROY NFkB inh	LGR2 antag	EWS-Fli inh	LMP1 NFkB inh	PAX8 reporter
Cc1nn(C(C)(C)C)c(C)c1/C=N/OC(=O)Nc1ccc(Cl)c(Cl)c1	105*	87*	/	9	47*	1
O=C(/C=C\Nc1ccccc1Br)c1ccc2c(c1)OCO2	61*	47	79*	75*	13	-50
O=C(Nc1nc2ccccc2c(=O)s1)c1ccco1	54*	5	14	-2	10	1
CC[n+]1c(C=C2C=C(C)OC(C)=C2)sc2ccccc21	20	35	21	?	14	85*
CC1CCCN(c2sc(S(C)(=O)=O)nc2S(=O)(=O)c2ccc(Cl)cc2)C1 (configuration not stated)	51*	19	24	/	4	11
CCCc1cc(C(=O)Nc2ccc(C(=O)c3ccc(F)cc3)cc2)n(C)n1	50*	59*	/	/	27	/
Cc1noc(C)c1NC(=O)N(C)C[C@H]1Oc2ccc(NC(=O)Nc3cccc4ccccc34)cc2CC(=O)N([C@@H](C)CO)C[C@@H]1C	/	/	9	-1	/	21
CCOC(=O)CSc1n[nH]c(NC(=O)c2ccc(F)cc2)n1	50*	5	/	/	9	/
O=C(N/N=C1\CCc2ccccc21)c1ccc(O)cc1	50*	-60	-55	-66	-20	-126
CCOc1ccc(C(=O)NCC(=O)OCc2c(C)noc2C)cc1	-1	-2	1	-8	-4	73*
C[C@@H]1CN([C@@H](C)CO)C(=O)c2cccc(N(C)C)c2O[C@H]1CN(C)Cc1ccc(C(=O)O)cc1	/	/	-8	2	/	12
COC(=O)[C@]12CCCCC=C1N(Cc1cccc3ccccc13)C(=O)[C@H](CC(=O)NCCC(C)C)C2	21	29	64*	-7	/	12
C[C@@H]1CN([C@@H](C)CO)C(=O)Cc2cc(NS(=O)(=O)c3ccccc3)ccc2O[C@@H]1CN(C)S(C)(=O)=O	/	/	-5	-3	/	-9
Clc1ccc(-c2nc(-c3ccccn3)no2)cc1Cl	80*	29	/	/	33	/
CCc1nc(N2[C@H](C#N)[C@H](c3ccccc3-c3ccccc3F)[C@H]2CO)sc1C	/	/	-29	2	/	15
COc1ccc(/C=C2\SC(=O)N(CCC(=O)Nc3ccccc3)C2=O)cc1OC	-26	6	-24	/	-1	-27
Cc1ccc(-c2ccc3c(c2)O[C@H](CN(C)Cc2cncnc2)[C@H](C)CN([C@@H](C)CO)S3(=O)=O)cc1	/	/	2	1	/	-27
FC(F)Sc1ccc(-n2c(-c3ccc(Cl)cc3)c[n+]3c2CCC3)cc1	6	6	34	9	-4	67*
O=C(N/N=C/c1ccccc1)c1n[nH]c2c1CCCC2	54*	10	31	-13	24	-15
O=C(N/N=C/c1cccs1)c1n[nH]c2c1CCC2	57*	19	?	/	39	25
CCOC(=O)C1=CN(Cc2cccc(F)c2)S(=O)(=O)N(CC)C1c1cccc(OC)c1 (configuration not stated)	14	-11	18	-3	7	10
COc1cccc(S(=O)(=O)N[C@H]2CC[C@@H](CC(=O)NC3CCC3)O[C@@H]2CO)c1	/	/	-6	15	/	-13
O=C(Nc1ccc(N2CCN(C(=O)c3ccc(Cl)cc3)CC2)cc1)c1ccc2c(c1)OCCO2	92*	70*	26	/	25	/
Cc1noc(C)c1S(=O)(=O)Nc1ccc2c(c1)C(=O)N([C@H](C)CO)C[C@@H](C)[C@H](CN(C)Cc1ccncc1)O2	/	/	0	-3	/	/
Cc1noc(C)c1NC(=O)Nc1ccc2c(c1)C(=O)N([C@@H](C)CO)C[C@@H](C)[C@@H](CN(C)S(=O)(=O)c1cccs1)O2	/	/	35	0	/	/
SMILES	TWEAK-Fn14 inh	TROY NFkB inh	LGR2 antag	EWS-Fli inh	LMP1 NFkB inh	PAX8 reporter
Cc1csc(SCC(=O)NCc2ccccc2)n1	15	2	5	4	-2	14
C=C(c1ccc(O)cc1)c1ccc(O)cc1	42	51*	/	/	-14	/
C[C@@H]1CN([C@@H](C)CO)C(=O)c2cc(NC(=O)CCCN(C)C)ccc2O[C@H]1CN(C)S(=O)(=O)c1ccc(Cl)cc1	/	/	14	-5	/	-2
Cc1ccc(S(=O)(=O)N[C@H](C(=O)OCC(=O)NC(=O)Nc2ccc3c(c2)OCCO3)C(C)C)cc1	19	10	-2	/	-1	14
Cn1c(=N)n(CC(=O)c2ccccc2)c2ccccc21	45	33	-10	65*	/	-77
C/C=C/c1cnc2c(c1)C(=O)N([C@@H](C)CO)C[C@@H](C)[C@@H](CN(C)C(=O)Cc1ccccc1)O2	/	/	5	-1	/	/
C[C@@H]1CN([C@@H](C)CO)C(=O)c2cc(C#CCN(C)C)cnc2O[C@@H]1CN(C)C	/	/	-6	-12	/	/
